# PLK1 PBD inh: PLK1 (human) polo-box domain binding inhibition | P53350 | Plk1 PBD binding of FITC phosphopeptide, fluorescence polarization | Potency, µM, without a hit: max response, negative = inhibition, most hits filed as inhibitors | 360,000 tested, 2.8% active; further: series mostly up to about 57 µM; nearly all actives have a fitted effect of over 65% in size
# Target sequence (P53350 whole entry, looked up, the tested form may be a part): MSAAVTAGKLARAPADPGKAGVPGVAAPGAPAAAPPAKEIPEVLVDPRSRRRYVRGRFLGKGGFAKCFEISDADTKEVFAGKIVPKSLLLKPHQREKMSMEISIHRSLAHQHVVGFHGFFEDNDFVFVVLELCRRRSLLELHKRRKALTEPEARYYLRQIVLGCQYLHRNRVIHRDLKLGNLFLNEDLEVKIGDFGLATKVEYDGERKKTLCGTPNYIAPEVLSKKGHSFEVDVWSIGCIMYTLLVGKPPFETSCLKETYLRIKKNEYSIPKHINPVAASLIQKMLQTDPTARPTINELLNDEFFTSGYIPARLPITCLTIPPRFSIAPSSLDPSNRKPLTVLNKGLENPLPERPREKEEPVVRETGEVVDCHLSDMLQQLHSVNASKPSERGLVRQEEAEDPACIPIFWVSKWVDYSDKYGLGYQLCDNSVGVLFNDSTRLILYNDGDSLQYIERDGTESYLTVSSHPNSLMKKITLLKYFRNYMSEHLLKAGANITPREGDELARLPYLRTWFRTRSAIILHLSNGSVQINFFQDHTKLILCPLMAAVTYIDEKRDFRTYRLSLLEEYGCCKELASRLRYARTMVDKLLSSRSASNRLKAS
# Sfp PPTase inh: inhibitors of Bacillus subtilis Sfp phosphopantetheinyl transferase; Biochemical Sfp PPTase activity, qHTS; Q9F4F7; 310,000 tested, 3.5% active; Potency, µM, inactives show largest response in the series, negative = inhibition, most hits filed as inhibitors;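 further: the enzyme is Sfp with the accession as filed and its product quenches rhodamine fluorescence; 0% = enzyme reaction without inhibitor and -100% = no enzyme wells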
#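 Fluorescence-quenching assay with 15 nM Sfp, 5 uM rhodamine-CoA and 12.5 uM BHQ-2-labelled ybbR peptide in pH 7.6 Hepes/MgCl2 buffer. Enzyme was pre-incubated with compound for 15 min at room temperature. Rate was taken from the 30-min fluorescence change (525/598 nm).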
# VDR inh: inhibitors of human vitamin D receptor; P11473; VDR-SRC2-3 peptide fluorescence polarization, 2 h; Potency, µM, for the others: max response, negative = inhibition, usual class: inhibitors; 400,000 tested, 0.93% active; AID 504847
#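 FP read-out; VDR + SRC2-3 coactivator peptide; 23 nl compound by pintool; 2 h RT incubation; reagents held at 4 deg C, protected from light.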
# ALOX12 inh: inhibitors of human 12S-lipoxygenase ALOX12; AID 1671190; P18054; Potency, µM (doses to about 108 µM), for inactives: top-dose activity change, negative = inhibition, actives largely listed as inhibitors; 580,000 tested, 1.1% active; purified 12hLO, xylenol orange hydroperoxide absorbance
#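 Hydroperoxide product was detected by ferrous iron/xylenol orange as the 573 to 405 nm absorbance ratio. Arachidonic acid at 40 uM (final) was turned over for 30 min at room temperature by 150 nM human 12hLO, pH 7.0 Hepes buffer, after 15 min compound preincubation.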
# Numbers without * were called inactive; i = inactive; ? = inconclusive; . = not tested or not shown; [ ] = dose if it differs, or a comment. In the library only some 4.2% were active in any assay of this set; here they are far more common. The call rests on the fitted dose curve; in most records, active means well fitted curve in the direction sought with a large enough effect; inconclusive means small, poorly fitted or top-dose-only effect, or another doubt; inactive means no such curve, though single readings can be large; an effect the other way counts as inactive or inconclusive. Unless noted, on the % scale 0 is the no-effect control and ±100 the full control effect; potency means the concentration at half of the fitted maximal effect.
SMILES,PLK1 PBD inh,Sfp PPTase inh,VDR inh,ALOX12 inh
O=C1NC(=S)N/C1=C\c1ccc(N2CCOCC2)cc1,3.77µM*,8.9%,?,-13.4%
Cc1ccc(C(=O)O)cc1-c1ccc(/C=C2\SC(=O)N(CC(=O)Nc3ccccc3)C2=O)o1,?,17.8µM*,17.2%,?
C=CCSc1nc2ccsc2c(=O)n1-c1cccnc1,26.7µM*,?,-16.0%,-8.1%
Cc1cccc(OCC(=O)N/N=C\c2cc3c(cc2[N+](=O)[O-])OCO3)c1C,-4.3%,25.1µM*,-2.9%,21.6%
CCCNC(=O)N(C)C[C@H]1Oc2ncc(C#CCc3ccccc3)cc2C(=O)N([C@H](C)CO)C[C@H]1C,26.7µM*,.,.,?
CC(C)(C)OC(=O)N1CCC(c2c(C(=O)N3CCN(Cc4ccccc4)CC3)cnn2-c2ccc(Cl)cc2)CC1,.,.,7.4%,-10.9%
COc1ccc(NCc2ccc(OC)c(OC)c2)cc1,.,-2.5%,.,.
O=C(O)CNC(=O)CCn1nnc2ccccc2c1=O,29.9µM*,26.8%,?,6.3%
CCOC(=O)c1c(NC(=O)C2=C(C)NC(=S)NC2c2ccc(F)cc2)sc(C)c1C (configuration not stated),?,-11.0%,-13.3%,28.2µM*
O=C(Nc1ccc(F)cc1)C1CC2CCCC(C1)C2=O (configuration not stated),.,.,.,26.0%
O=C(NC1c2ccccc2-c2ccccc21)c1ccco1,21.2µM*,-8.8%,-11.0%,-18.3%
O=C(/C=C/c1ccc(F)cc1)NC(=S)N1CCCCC1c1cccnc1 (configuration not stated),?,50.1µM*,13.7%,?
Cc1ccc(N=C2NC(=O)S/C2=C\c2ccco2)cc1,-20.3%,35.5µM*,5.2%,?
COc1ccc(N=Nc2n(C)c3ccccc3[n+]2C)cc1,.,50.1µM*,.,.
O=C(N/N=C/c1sc(N2CCOCC2)nc1-c1ccccc1)c1ccccc1Cl,?,-4.2%,-12.6%,0.1%
CCOCc1cnc(C)nc1NCC(=O)c1c(C)[nH]c2ccc(OC)cc12,3.2%,?,10.0%,12.6µM*
Cc1cc(C)n(CC2(Cn3cc(C4CCCNC4)nn3)CC2)n1 (configuration not stated),.,.,.,14.1µM*
CC(C)N(C(=O)COC(=O)c1c[nH]c2ccccc12)C(C)C,.,.,.,-1.2%
COc1ccc(-c2c(=O)n(OCc3nc4ccccc4[nH]3)c3ccccc3[n+]2[O-])cc1,-3.5%,-23.0%,-3.1%,442.5%
Cc1ccc(-c2cc(C(=O)OCC(=O)N(C)c3c(N)n(Cc4ccccc4)c(=O)[nH]c3=O)c3ccccc3n2)o1,-17.2%,.,-4.3%,7.08µM*
N#Cc1ccc(NC(=O)Cn2c3[n+](c4ccc(C(F)(F)F)cc42)CCCCC3)cc1,23.8µM*,-14.9%,-10.0%,?
COc1ccccc1N1CCN(C(=O)c2cc(=O)c3ccc(C)cc3o2)CC1,-14.7%,-6.5%,0.4%,73.4%
COCCn1c(SCc2nc(-c3cccc(C(F)(F)F)c3)no2)nc2ccsc2c1=O,.,.,.,-49.0%
COc1ccc(CCNc2nc(-c3ccc(F)cc3)c(CC(=O)O)s2)cc1OC,8.44µM*,35.5µM*,79.4µM*,-0.5%
CCCCn1c(=O)[nH]c(=O)c2c1nc(Cn1ncc(Cl)c(Cl)c1=O)n2CCC,29.9µM*,7.7%,?,-13.3%
SMILES,PLK1 PBD inh,Sfp PPTase inh,VDR inh,ALOX12 inh
N#CCCn1cc(/C=N/O)c(-c2ccc(F)cc2)n1,-0.3%,11.5%,3.6%,-4.3%
O=C(c1cccc(S(=O)(=O)N2CCOCC2)c1)N1CCN(S(=O)(=O)c2cccc([N+](=O)[O-])c2)CC1,-0.5%,.,-6.3%,2.2%
Cc1ccc(O)c(N=Cc2cc(Cc3ccccc3)cc([N+](=O)[O-])c2O)c1,?,8.91µM*,-10.2%,?
CC(=O)Oc1oc(-c2ccccc2)nc1/C=N/c1ccccn1,9.47µM*,?,22.4µM*,-17.3%[57.4 µM]
CCOC(=O)CSc1nnc(CSc2nc(C)cc(C)n2)n1Cc1ccco1,-7.6%,20µM*,-2.0%,-6.1%
COc1ccc(C(C(=O)O)N2CCN(Cc3csc(C)n3)CC2)c(C)c1 (configuration not stated),.,.,.,22.4µM*
CC(=O)Nc1c2c3c(cccc3n(C)c1=O)C(=O)c1ccccc1-2,-19.8%,-24.4%,16.1%,-14.1%
O=C(NCc1cccs1)c1cccc(Nc2nc3ccc(Br)cc3[nH]2)c1,-6.3%,?,-1.4%,7.5%
COc1cc(-c2cc(OC)c3c(C)oc(C)c3c(=O)c2)ccc1OC(=O)c1ccccc1Cl,.,.,16.5%,?
COc1ccc(N2CCN(CCNC(=O)c3c(C)cc(=O)oc3C)CC2)cc1,-4.1%,6.9%,2.2%,22.2%
C#Cc1ccc([C@@H]2C=C(C(=O)NCc3ccccc3)O[C@H](OCc3ccc(CO)cc3)C2)cc1,-12.1%,12.6%,-17.0%,-9.1%
COc1cc(C(=O)OCC(=O)N2CCCCC2C)ccc1OCc1c(C)noc1C (configuration not stated),-5.6%,-1.4%,-13.3%,-10.6%
COc1cc(/C=C(/C#N)C(=O)Nc2ccccc2)ccc1OCc1ccc(C(=O)O)cc1,?,17.3%,-2.8%,-14.5%
OCC1OC(c2ccccc2)C=CC1Oc1cc(Cl)cc(Cl)c1 (configuration not stated),.,-2.7%,.,.
Cc1cccc(NC(=O)/C(C#N)=C/c2cccc([N+](=O)[O-])c2)n1,26.7µM*,3.1%,?,?
CCN1CC(C(=O)N2CCC3(CC2)C(=O)N(C)c2ccccc23)CCC1=O (configuration not stated),.,.,.,10.6%
O/N=C\c1cnc(N2CCN(c3ccccc3)CC2)s1,?,2.2%,9.9%,51.9%
Cc1ccc(Cc2c(-c3ccc(Cl)cc3)nc3c(Cl)cc(C(F)(F)F)cn23)cc1,0.7%,.,.,35.5µM*
O=CNc1cc(-c2cccc(O)c2)cn2c(-c3ccc(F)cc3)cnc12,-17.6%,.,.,44.7µM*
Cc1cc2nnc(SCC(=O)N3CCCCCC3)n2c(N)n1,1.2%,3.6%,8.9%,0.5%
Cc1ccc(NC(=O)c2cc(S(=O)(=O)N3CCc4ccccc43)cn2C)cc1C,-11.9%,15.2%,-25.8%,44.3%
Cc1ccc(OCc2nc(C#N)c(N3CCN(Cc4ccccc4)CC3)o2)cc1,26.7µM*,1.5%,9.3%,0.0%[57.4 µM]
CC(=O)C1=C(C)NC(SCC(=O)c2ccccc2)=C(C#N)C1c1ccco1 (configuration not stated),.,56.2µM*,.,.
Cc1ccc(C(=O)N[C@@H](C)CN2C3=NC[C@H](C(C)C)N3C[C@H]2Cc2ccc(O)cc2)cc1Br,26.7µM*,39.8µM*,-27.6%,?
Cc1ccc(Nc2nc(-c3ccc(O)c(O)c3)cs2)nc1,-11.8%,35.5µM*,1.3%,22.4µM*
SMILES,PLK1 PBD inh,Sfp PPTase inh,VDR inh,ALOX12 inh
S=C(NCc1ccc2[nH]c3c(c2c1)CCCC3)Nc1ccccc1,-1.3%,5.2%,-12.5%,39.8µM*
COCCOC(=O)c1c(C)n(C)c2ccc(O)cc12,.,.,.,-6.9%
S=C(NCCCN1CCOCC1)NCCCN1CCOCC1,5.32µM*,7.08µM*,?,-28.3%
Cc1nc(N)nc(N/N=C/c2c(F)cccc2Cl)n1,1.7%,-5.6%,-1.3%,-6.6%
O=C1C2CCCN2C(=O)N1CCN1CCN(c2ccccc2)CC1 (configuration not stated),-13.0%,9.8%,-13.3%,?
FC(F)Sc1ccc(NC(=S)NC(c2ccccc2)c2ccccc2)cc1,-11.6%,26.6%,2.0%,39.8µM*
S=C(Nc1ccc(Br)cc1)Nc1ccc2c(c1)OCCO2,-13.9%,-3.5%,3.7%,?
Cc1ccc(S(=O)(=O)N2CN(Cc3ccco3)c3nc4ccccc4nc32)cc1C,-13.4%,39.8µM*,9.9%,2.2%
CCN(CC)S(=O)(=O)c1ccc(O)c(NC(=O)c2ccc(N3CCOCC3)c([N+](=O)[O-])c2)c1,21.2µM*,?,?,-25.3%
COCCNC(=S)N/N=C1\C=C(C)CC1,.,.,.,42.1%

# Screens deposited in PubChem BioAssay by National Center for Advancing Translational Sciences (NCATS).
